Assay outcomes as filed in PubChem.
aSyn UTR act – Activators via SNCA 5'UTR binding, MLPCN. alpha-synuclein 5'UTR reporter, activators screen. activity score, % (tested at 7.5 µM), hits read low. 7.1% of 300,000 active. AID 1814; in the data active means activity score below about -60%
Hits are given with their value; n = inactive. The list is a sample of the results.

SMILES	aSyn UTR act
CCOc1ccc(C(=O)NCc2cccs2)cc1	-105
Cc1ccc(Oc2nn[nH]n2)cc1	-77
O=C(NC(=S)Nc1ccc2nc[nH]c2c1)c1ccccc1	-115.8
Cc1cc(C)nc(Nc2n[nH]c(-c3cccc4ccccc34)n2)n1	-88
C(=N\NC1=Nc2cccc3cccc1c23)/c1cccnc1	-258
COC(=O)c1ccc(NC(=O)Nc2cccc(F)c2)cc1	-206
O=C(c1cc2cc(Br)ccc2o1)N1CCCC1	-64
O=C(CC(=O)c1ccccc1)Nc1ccc(Cl)cc1	-174
Cc1ccc(C(=O)Nc2ccc(Br)c(C(F)(F)F)c2)cc1	-212
CCNC(=O)c1sc(-c2ccccc2)nc1C	-66
COc1ccc(NC(=O)N2CCCC(c3nc(-c4ccc(OC)cc4)no3)C2)cc1 (stereo not drawn)	-94
COc1ccc(N2CCc3c(C)nc4c(OC)cccc4c32)cc1	n
Cc1cccc(-c2nnc(SCC(=O)N3CCCC3)o2)c1	-82.8
c1ccc(-c2csc(-c3ccncc3)n2)cc1	-74
FCCCOc1ccc(-c2nccc(-c3ccccn3)n2)cc1	-63.4
Brc1ccc(OCc2nc3ccccc3[nH]2)cc1	-214
Cc1cccc(NC(=S)NC(=O)c2cccs2)n1	-140
CCC(=O)N(CC)c1nc(-c2ccc(OC)cc2)cs1	-161
COc1cccc(COC(=O)Nc2ccccc2F)c1	-146.0
CCOC(=O)c1cccc(S(=O)(=O)N(CCO)Cc2cc3cc(OC)c(OC)cc3[nH]c2=O)c1	-72
N#C/C(=C\c1ccc(OC(=O)c2cccs2)cc1)c1nc2ccccc2[nH]1	-153.0
Cc1cc(C(=O)Nc2ccncc2)ccc1[N+](=O)[O-]	-65
COCc1nc2oc3ccc(F)cc3c(=O)c2cc1C(=O)OC	-108
COc1cccc(C(=O)Nc2cc3c(cc2Cl)OCCCO3)c1	-130
S=C(NCC1CCCO1)Nc1ccc(Cl)c(Cl)c1 (stereo not drawn)	-86
SMILES	aSyn UTR act
Cn1c(N)c(-c2nc3cccnc3n2C)sc1=S	-95
N#CC(=C1CCCC1)c1nc(-c2cc3ccccc3oc2=O)cs1	-232
c1ccc(-n2ncc3c(N4CCC5(CC4)OCCO5)ncnc32)cc1	-223
CC1CCN(c2ccc(C(=O)NCCc3ccccc3)cn2)CC1	-105
COc1cc(/C=N/NC(=Nc2ccc(C)cc2)c2nc3ccccc3s2)ccc1O	-148.5
O=C(O)c1ccc2nc(-c3ccccc3)c(-c3ccccc3)nc2c1	-93
CC(=O)c1c(C)[nH]c(C(=O)Nc2ccccc2Cl)c1C	-63
Cc1ccc(-c2nn3cnnc3c3ccccc23)cc1C	n
O=C(/C=C\c1ccccc1)Nc1ccc(NC(=O)c2ccco2)cc1	-67
COc1cc2ccccc2cc1C(=O)Nc1ccc(O)cc1	-138
COc1cc(C(=O)Oc2c(CN3CCOCC3)cc(Cl)c3cccnc23)cc(OC)c1OC	n
Nc1ccccc1C(=O)Nc1ccc(Cl)cc1Cl	-119.6
Cc1cccc(NC(=S)NNC(=O)c2csc(C(C)C)c2)c1	-211.1
COc1ccc(C2CC(c3ccc(Cl)cc3)=NN2C(C)=O)cc1 (stereo not drawn)	-115.9
COc1ccc2[nH]c(C(=O)Nc3ccc4c(c3)OCO4)cc2c1	-134
COc1ccc(OCc2cc(C(=O)N3CCCC(CO)C3)no2)c2ccccc12 (stereo not drawn)	-102
COc1ccc(/C=N/Nc2cc(C)nc3ccc(Br)cc23)cc1	n
O=C(Nc1ccc(CN2CCOCC2)cc1)c1cc2ccccn2n1	n
Cc1nn(-c2nc3ccccc3[nH]2)c(=O)c2ccccc12	n
O=C(Nc1nccs1)c1ccc(Cl)s1	-106
CN(C)c1ccc(NC(=S)c2ccccn2)cc1	n
COc1ccc(C(=O)NCC(=O)c2ccccc2)cc1	-101.7
COc1ccc2c(c1)CC/C(=C/c1ccco1)C2=O	-160.4
Cc1ccc(-c2noc(C3CCN(S(C)(=O)=O)CC3)n2)o1	-67
CCCOc1ncnc2c1[nH]c1ccc(C)cc12	-92.2
SMILES	aSyn UTR act
Clc1ccccc1CSc1ncn(-c2ccccc2)n1	-185
CCCCSc1nc2c(cnn2-c2ccccc2)c(=O)n1N	-119
CC(=O)Oc1ccccc1/C=C/c1ccc2ccccc2[n+]1C	-62
Cc1ccc(NCCC(=O)c2cccc([N+](=O)[O-])c2)c(C)c1	-201
O=C(NC1CCCCCCC1)c1c(O)c2ccccc2[nH]c1=O	-99
Cc1ccc(Oc2ccc(NC(=O)c3ccco3)cc2)cc1	-123.2
CCN1C(=O)/C(=C/N2CCc3ccccc32)SC1=S	-189.7
O=C(Nc1nc2ccccc2[nH]1)C1CCN(S(=O)(=O)c2cccs2)CC1	-69.5
Cc1ccc(CNc2ccc3c(c2)OCO3)cc1	-131.1
COc1cc(NS(=O)(=O)c2ccc(C)cc2)c2ncccc2c1	n
